Shown are actives, neighbours in structure and some others; about 2.4% of the full set was active somewhere.
WRN inhibitor: qHTS for Inhibitors of WRN Helicase | WRN helicase unwinding, fluorescent forked duplex, kinetic | Potency, µM (series often up to 114 µM), without a hit: at the top dose activity change, negative = inhibition, usual class: inhibitors | hit rate 0.46% among 360,000; also: % is scaled to controls: 0 for no effect and ±100 for the full control effect; nearly all actives have a fitted effect of over 55% in size
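Fluorescence dequenching readout, ex 525 nm/em 598 nm, kinetic mode: forked duplex DNA (100 nM final) with adjacent fluorophore and quencher unwound by WRN (20 nM final) with 2 mM ATP. Compound preincubation 15 min, room temperature.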
POLB inh: qHTS Assay for Inhibitors of DNA Polymerase Beta | P06746 | Pol beta primer extension/strand displacement, fluorescence kinetic | Potency, µM (highest dose often 114 µM), for the others: top-dose activity change, negative = inhibition, actives largely listed as inhibitors | hit rate 1.3% among 340,000; also: % is scaled to controls: 0 for no effect and ±100 for the full control effect
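Reaction started by 50 nM substrate onto compound-treated Pol beta (10 nM, 15 min preincubation, room temperature); plates read at 0 min and 10 min. Normalized concentration-effect data fitted by four-parameter Hill equation.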
Pol iota inh: qHTS for Inhibitors of Polymerase Iota; Potency, µM (doses to about 115 µM), for inactives: at the highest dose activity, negative = inhibition, hits mostly inhibitors; Pol iota fluorescent replication assay, 10 min; DNA polymerase iota (Homo sapiens), Q9UNA4; hit rate 1% among 390,000; AID 588590, 2011
Target sequence (Q9UNA4 whole entry, looked up): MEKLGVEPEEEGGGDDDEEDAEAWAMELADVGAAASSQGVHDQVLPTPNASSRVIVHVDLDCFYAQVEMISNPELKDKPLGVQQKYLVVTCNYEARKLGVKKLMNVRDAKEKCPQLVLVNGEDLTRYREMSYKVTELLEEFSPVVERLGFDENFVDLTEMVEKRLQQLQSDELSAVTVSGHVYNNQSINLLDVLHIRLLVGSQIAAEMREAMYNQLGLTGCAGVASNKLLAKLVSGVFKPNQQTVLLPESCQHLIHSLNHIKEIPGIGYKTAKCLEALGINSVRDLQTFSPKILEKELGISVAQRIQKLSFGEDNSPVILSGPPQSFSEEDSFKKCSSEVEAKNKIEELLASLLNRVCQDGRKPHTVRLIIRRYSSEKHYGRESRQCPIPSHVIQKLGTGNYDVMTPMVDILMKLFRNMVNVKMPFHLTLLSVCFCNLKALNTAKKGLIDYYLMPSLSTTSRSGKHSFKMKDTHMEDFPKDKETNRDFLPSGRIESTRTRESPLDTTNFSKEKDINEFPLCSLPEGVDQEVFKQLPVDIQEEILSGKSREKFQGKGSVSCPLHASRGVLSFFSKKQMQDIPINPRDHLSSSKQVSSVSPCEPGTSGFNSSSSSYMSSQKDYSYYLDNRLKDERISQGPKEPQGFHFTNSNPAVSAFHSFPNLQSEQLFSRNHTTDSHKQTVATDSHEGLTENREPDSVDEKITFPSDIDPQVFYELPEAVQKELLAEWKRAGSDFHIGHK
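Pol iota at 10 nM preincubated 15 min with compounds at room temperature; reaction started with fluorescent substrate, 50 nM final. Fluorescence read kinetically at 0 and 10 min; buffer-only wells as negative control.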
POLH inh: qHTS for Inhibitors of Polymerase Eta. DNA polymerase eta (Homo sapiens), Q9Y253. recombinant Pol eta, fluorescent DNA replication assay. Potency, µM (doses to about 114 µM), for the others: at the top dose activity change, negative = inhibition, hits mostly inhibitors. hit rate 1.2% among 390,000. AID 588591, 2011; also: % is scaled to controls: 0 for no effect and ±100 for the full control effect
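Fluorescent replication assay: 50 nM final substrate added after a 15 min room-temperature compound preincubation with 10 nM enzyme. Signal taken at 0 min and again at 10 min.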
FEN1 inh: qHTS Assay for the Inhibitors of Human Flap endonuclease 1 (FEN1); P39748; Recombinant FEN1 flap cleavage, fluorescence, 15 min; Potency, µM (doses to about 114 µM), for the others: at the highest dose activity change, negative = inhibition, usual class: inhibitors; hit rate 0.35% among 390,000; AID 588795, 2011; also: % is scaled to controls: 0 for no effect and ±100 for the full control effect; nearly all actives have a fitted effect of over 65% in size
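FEN1 at 10 nM, compound pretreatment for 15 min (room temperature), 50 nM final substrate to initiate; endpoint reads at 0 and 15 min; DMSO-only plates used as vehicle background.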
Pol kappa inh: qHTS for Inhibitors of Polymerase Kappa. Potency, µM (titrated, usually from 107 µM), inactives show at the highest dose activity, negative = inhibition, most hits filed as inhibitors. hit rate 0.53% among 400,000. purified Pol kappa, fluorescent DNA synthesis assay, 10 min. AID 588579, 2011. DNA polymerase kappa (Homo sapiens), Q9UBT6; also: % is scaled to controls: 0 for no effect and ±100 for the full control effect
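Inhibition of 10 nM Pol kappa is measured by a fluorescent read-out at 0 and 10 min following addition of 50 nM substrate (final), with a 15-min room-temperature compound preincubation.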
Active calls of the source: *; ? = inconclusive; · = no result given; ! = not confirmed by another sample; [ ] = remark or other dose. Calls follow the shape of the dose curve; as a rule, active = well fitted curve in the direction sought with a large enough effect; inconclusive = small, poorly fitted or top-dose-only effect, or another doubt; inactive = no such curve, though single readings can be large; an effect the other way counts as inactive or inconclusive. Potency is read from the fitted curve at half-maximal effect.

SMILES	WRN inhibitor	POLB inh	Pol iota inh	POLH inh	FEN1 inh	Pol kappa inh
Cc1ccc(C)c(S(=O)(=O)N2CCN(C(=O)/C=C/c3ccco3)CC2)c1	-25.1%	·	28.2µM*	35.5µM*	-31.4%	50.1µM*
Cc1ccc(NC(=O)CSc2nc(-c3cccs3)nc3cc(=O)[nH]n23)cc1C	·	50.1µM*	89.1µM*	-18.5%	-2.4%	-42.0%
O=C1/C(=C/c2ccco2)CCC1C1CCCC1 (stereo unspecified)	-9.6%	1.6%	27.2%	-13.7%	-4.6%	12.5%
CCN1/C(=C/c2ccc3cc(C)cc(C)c3[n+]2CC)Sc2cc(C)ccc21	17.8µM*	50.1µM*	-26.5%	79.4µM*	?	-23.5%
O=C(NCc1ccccc1)C1=C[C@@H](c2ccc3c(c2)OCO3)C[C@@H](OCCCCO)O1	-10.4%	·	-13.2%	-0.5%	-20.3%	-9.5%
Cn1nnc(NC(=S)NC(=O)/C=C/c2ccco2)n1	?	?	?	17.8µM*	?	?
CCCn1c(=O)c2sccc2n2c(CCCC(=O)NC3CCC(C)CC3)nnc12 (stereo unspecified)	·	15.0%	10.1%	-18.8%	-6.1%	10.8%
Cc1ccc(S(=O)(=O)N2C(c3ccc(Cl)c(Cl)c3)CC=C(C(=O)O)C2c2ccc(Cl)cc2)cc1 (stereo unspecified)	-6.0%	·	·	·	·	·
COc1cccc(CNC(=O)c2ccc3c(c2)N(C)C(=O)C2CCCCN32)c1 (stereo unspecified)	·	10.9%	-9.6%	2.0%	-10.7%	-6.0%[60.1 µM]
COc1ccccc1-c1nnc2sc(COc3ccccc3)nn12	-5.7%	7.7%	-3.4%[58.9 µM]	-13.6%	-7.2%	-5.4%
O=C(NC(=S)Nc1ccc(NC(=O)c2ccco2)cc1)c1ccccc1	-10.8%[11.6 µM]	45.0%	89.1µM*	-0.2%	-1.1%	11.3%
COc1ccc(Nc2ncnc3onc(-c4ccc(Cl)cc4)c23)cc1Cl	·	5.6%	13.4%	-17.5%	-2.2%	-3.5%
NC(CSC(c1ccccc1)(c1ccccc1)c1ccc2c(c1)OCO2)C(=O)O (stereo unspecified)	-5.5%[11.6 µM]	·	·	35.5µM*	·	·
CCOc1ccc(CNC(=O)CCCn2c(=O)c3cccn3c3cccnc32)cc1	·	21.0%	18.5%	-13.6%	-16.0%	-2.1%
COc1ccc(-c2nc(-c3ccccn3)ncc2S(C)(=O)=O)cc1	-27.2%[57.1 µM]	26.0%	17.4%	-14.4%	9.4%	-1.4%
CCCNC(=O)c1ccc(Cl)cc1Cl	4.8%	20µM*	3.7%	-28.0%	1.2%	0.0%
O=C(OC1Cc2c(O)cc(O)cc2OC1c1cc(O)c(O)c(O)c1-c1c(C2Oc3cc(O)cc(O)c3CC2OC(=O)c2cc(O)c(O)c(O)c2)cc(O)c(O)c1O)c1cc(O)c(O)c(O)c1 (stereo unspecified)	·	·	·	·	·	0.501µM*
NC(=O)c1ccsc1NC(=O)CSc1nnc2ccccn12	-7.4%[11.6 µM]	25.1µM*	?	?	16.4%	-21.4%
NC(=O)C1Cc2ccccc2CN1S(=O)(=O)c1cccs1 (stereo unspecified)	1.8%	3.9%	35.2%	-16.3%	-6.8%	6.2%
O=C(O)C(Cc1ccccc1)N1C(=O)/C(=C/c2cccc3ccccc23)SC1=S (stereo unspecified)	·	31.6µM*	·	·	·	·
COc1ccc(NCc2cc3cc4c(cc3n(CC(=O)Nc3ccc(F)cc3F)c2=O)OCO4)cc1	·	3.1%	1.5%	-20.1%	-5.9%	-3.0%
Nc1ccc2cc3ccccc3cc2c1	-0.2%	·	49.6%	-8.5%	0.9%	9.8%
O=C(NCCO)c1ccc2nc(-c3ccco3)c(-c3ccco3)nc2c1	11.2µM*	50.1µM*	2.51µM*	3.55µM*	44.7µM*	25.1µM*
O=C(CCN1C(=O)/C(=C/c2ccccc2Cl)SC1=S)Nc1ccccc1C(=O)O	-14.1%	?	?	79.4µM*	-13.1%	-9.6%
CCCN1CNc2c(c(=O)[nH]c(=S)n2CCc2cc(Cl)ccc2Cl)C1	·	·	-13.5%	·	10.3%	0.3%
SMILES	WRN inhibitor	POLB inh	Pol iota inh	POLH inh	FEN1 inh	Pol kappa inh
COc1cc(N(C)C)ccc1C=c1c2ccccc2n2c1cc(-c1ccccc1)[n+]2C	20µM*	·	?	22.4µM*	7.94µM*	?
COc1ccccc1-c1cc(C(=O)Nc2sc3c(c2C#N)CCC(C)C3)c2ccccc2n1 (stereo unspecified)	4.3%	-13.9%	5.3%	-7.8%	-3.9%	-9.7%
O=C(O)CN1C(=O)/C(=C\c2ccccc2OCc2ccc(Cl)cc2)SC1=S	-30.7%	?	44.9%	79.4µM*	?	-20.0%
COc1cc(N=Nc2c(O)c3ccccc3[nH]c2=O)c(OC)cc1N=Nc1ccccc1	0.4%	?	-4.0%	-18.9%	8.9%	-3.2%
O=C(O)C1NCCN(C(=O)c2ccc3c(ccc4ccccc43)c2)C1C(=O)O (stereo unspecified)	·	·	·	·	·	7.1%[60.1 µM]
Cn1nc([N+](=O)[O-])nc1S(C)(=O)=O	-4.0%	89.1µM*	?	-3.7%	-9.9%	?
O=C(Cc1cccc2ccccc12)N/N=C/c1ccc(F)cc1	-3.9%	-2.2%	18.4%	-8.9%	9.2%	2.2%[60.1 µM]
Cc1ccc(-c2nnc(SCc3ccccc3C#N)o2)cc1	·	-11.8%	-0.8%	-19.1%	3.1%	-22.9%
CN1C(=O)/C(=C/c2ccc(OCc3ccc(C(=O)O)cc3)c(Cl)c2)NC1=S	?	35.5µM*	72.3%	?	-27.2%	-2.2%
Cc1c(CCC(=O)N2CCC(C(=O)O)CC2)c(=O)oc2cc3oc4c(c3cc12)CCCC4	-0.6%	35.5µM*	-3.2%	7.7%	-4.3%	4.3%
c1ccc(CN(Cc2ccco2)C(c2ccncc2)c2nnnn2C2CCCC2)cc1 (stereo unspecified)	?	16.2%	?	44.7µM*	?	?
O=C(Cc1ccc(Cl)cc1)Nc1cccc(C(=O)Nc2ccccc2C(=O)O)c1	89.1µM*	5.5%	79.0%	?	0.0%	-30.5%
Cc1ccc(C(=O)CSc2nnc(-c3ccco3)n2C)cc1	?	59.6%	21.3%	-3.5%	1.1%	-18.7%
O=C(CSc1nnc(Cc2csc(Nc3cccc(Cl)c3)n2)o1)N1CCc2ccccc21	-35.5%	1.0%	79.4µM*	?	-2.4%	-27.9%
Cc1[nH]n(-c2ccccc2)c(=O)c1C(=O)c1ccccc1	-3.7%	-3.5%	?	?	2.7%	-6.9%
Cc1ccc2nc(-c3ccc(SCC(=O)Nc4ccc5c(c4)OCCO5)nc3)[nH]c2c1	-0.5%	14.1µM*	?	?	-0.2%	-29.8%

Screening data (PubChem BioAssay)
